For test [1], the system named is Wnt5a (protein binding on small-molecule microarray). As to the kind of experiment: small molecules binding Wnt5a protein – biophysical, small-molecule microarray, 635/667 nm fluorescence, primary screen (AID 1142).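 Further: fluorescence read at 667 nm with signal to noise per printed feature.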 As to conditions: 635 nm fluorescence, higher = more signal.
A short description of test [2]: ATP-based viability of Huh7 replicon cells – cell-based, CellTiter-Glo luminescence, basal, 48 h, cytotoxicity control for HCV replication inhibitor project, primary screen (AID 1143).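 Further: Huh7 hepatoma cells carrying a hepatitis C replication reporter with no stimulus; test concentration not given here.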 As to conditions: higher = more signal, called active from +8 up or from −8 down. (In general: A replicon is a self-replicating genome or part of one, used to study replication in cells.)

Test [3] can be described thus: Pseudomonas biofilm growth suppression – PAO1 strain, BacTiter-Glo luminescence, LB-PBS, primary screen (AID 1144). As to conditions: P. aeruginosa PAO1 biofilm, 12 h, higher = more signal.
Test [4] can be described thus: basal CRE-LacZ reporter activity in PC12 – cell-based, unstimulated, primary screen (AID 1145). As to conditions: no forskolin, luminescence, 4.5 h, higher = more signal, called active from +8 up or from −8 down.
The nature of test [5]: forskolin-driven CRE-LacZ activity in PC12 – cell-based, CRE-LacZ reporter, forskolin-stimulated, primary screen (AID 1146).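 Further: PC12 cells with 6xCRE LacZ reporter stimulated by forskolin 10 µM; beta-galactosidase reporter signal reflecting CREB driven transcription.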 As to conditions: luminescence, 4.5 h, higher = more signal, called active from +8 up or from −8 down.
Test [6] has as its target Streptavidin (Streptomyces avidinii) (UniProt P22629). As to the kind of experiment: compounds binding control protein streptavidin – biophysical, small-molecule microarray, 635/667 nm fluorescence, artefact control for SMM compound annotation, primary screen (AID 1147).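 Further: signal reflects streptavidin binding to arrayed compounds as a control protein.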 As to conditions: higher = more signal.
A short description of test [7]: probe aInhba binding on compound microarray – biochemical, small-molecule microarray, 635/667 nm fluorescence, primary screen (AID 1148).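 Further: score merges 667nm spot fluorescence with signal-to-noise for antibody binding to printed compounds.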 As to conditions: higher = more signal.
Test [8] has as its target Torsin-1A (Homo sapiens) (UniProt O14656). As to the kind of experiment: TOR1A wild-type binding on microarray – cell lysate, small-molecule microarray, lysate, 635/667 nm, primary screen (AID 1149). As to conditions: COS7 hTOR1A-WT lysate, 635 nm fluorescence, higher = more signal.
The target is the same in test [9]. As to the kind of experiment: torsin A mutant lysate binding on microarrays – cell lysate, small-molecule microarray, COS7 lysate, 635/667 nm fluorescence, primary screen (AID 1150).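 Further: score pools 667 nm emission and signal to noise measuring lysate protein binding.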 As to conditions: COS7 hTOR1A mutant lysate, 635 nm fluorescence, higher = more signal.
Test [10] relates to Sonic hedgehog protein (Shh). As to the kind of experiment: Sonic hedgehog microarray binding compounds – biochemical, small-molecule microarray, 635/667 nm fluorescence, primary screen (AID 1151).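 Further: Shh protein binding to compounds spotted on small-molecule microarray slides; score combines spot fluorescence intensity with signal-to-noise across triplicate slides.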 As to conditions: 635 nm fluorescence, higher = more signal.
Test [11] can be described thus: optical density shifts of acrAB sulA E. coli – strain DRC41, OD650, 48 h, E. coli filamentation inducer project, primary screen (AID 1152).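 Further: E. coli MC1000 strain DRC41 lacking acrAB efflux pump and sulA.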 Particulars: higher = more signal, called active from +8 up or from −8 down.
A short description of test [12]: probe aLefty1 binding on compound microarray – biochemical, small-molecule microarray, 635/667 nm fluorescence, primary screen (AID 1153).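 Further: score merges spot fluorescence with signal-to-noise ratio from the scanned slide images.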 As to conditions: higher = more signal.
Test [13] in a line: plasmodial surface anion channel blockers, osmotic lysis – cell-based, P. falciparum Indochina, OD700, 1 h, primary screen (AID 1154). Particulars: P. falciparum Indochina infected RBC osmotic lysis, higher = more signal, called active from +8 up or from −8 down.
Test [14] is described as follows: plasmodial surface anion channel blockers, osmotic lysis – cell-based, P. falciparum Indochina, OD700, 2 h, primary screen (AID 1155).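 Further: lysis reports solute entry through the parasite surface anion channel PSAC.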 Particulars: P. falciparum Indochina infected erythrocytes, higher = more signal, called active from +8 up or from −8 down.
A short description of test [15]: changes in parasitized red cell lysis, either direction – P. falciparum Indochina, OD700, 3 h, PSAC antagonist project, primary screen (AID 1156). Particulars: P. falciparum-infected erythrocytes, osmotic lysis, higher = more signal, called active from +8 up or from −8 down.
The nature of test [16]: plasmodial surface anion channel blockers, osmotic lysis – cell-based, P. falciparum Indochina, OD700, 18 h, primary screen (AID 1157). Particulars: P. falciparum Indochina infected erythrocytes, osmotic lysis OD700, 18 h; higher = more signal, called active from +8 up or from −8 down.
Test [17] is described as follows: S6 kinase pathway phospho-S6 level changes – cell-based, A549, cytoblot, luminescence, serum-stimulated, primary screen (AID 1158).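 Further: serum-stimulated A549 lung adenocarcinoma cells; signal is phosphorylated S6 detected by cytoblot immunostaining with HRP secondary.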 Particulars: 5 h, higher = more signal.
The target in test [18] is NADPH oxidase 2 (Homo sapiens) (UniProt P04839). As to the kind of experiment: compounds shifting NOX2 Amplex Red fluorescence – cell-based, HEK293-NOX2, PMA-stimulated, NOX inhibitor project, primary screen (AID 1159). Further: test concentration not given here. Particulars: 45 min, higher = more signal, called active from +8 up or from −8 down.
Sequence of NADPH oxidase 2 (Homo sapiens) (P04839 whole entry, looked up): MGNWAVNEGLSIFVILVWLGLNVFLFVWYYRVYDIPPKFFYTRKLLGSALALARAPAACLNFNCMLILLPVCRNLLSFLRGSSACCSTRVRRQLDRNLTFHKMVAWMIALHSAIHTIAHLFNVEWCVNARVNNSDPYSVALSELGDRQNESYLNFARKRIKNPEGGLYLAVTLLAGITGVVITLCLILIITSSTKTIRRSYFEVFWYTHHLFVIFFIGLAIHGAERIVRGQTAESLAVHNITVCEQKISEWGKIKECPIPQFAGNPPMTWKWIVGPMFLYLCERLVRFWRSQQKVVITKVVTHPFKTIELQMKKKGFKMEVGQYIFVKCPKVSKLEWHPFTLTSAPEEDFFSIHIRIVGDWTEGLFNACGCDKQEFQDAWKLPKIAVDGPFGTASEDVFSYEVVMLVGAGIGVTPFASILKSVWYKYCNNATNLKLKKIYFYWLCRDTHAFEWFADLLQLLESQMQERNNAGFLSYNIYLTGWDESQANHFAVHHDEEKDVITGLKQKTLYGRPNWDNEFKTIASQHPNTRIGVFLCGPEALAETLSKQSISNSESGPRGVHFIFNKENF
Test [19] addresses NADPH oxidase 4 (Homo sapiens) (UniProt Q9NPH5). As to the kind of experiment: compounds shifting NOX4 Amplex Red fluorescence – cell-based, HEK293-NOX4, tetracycline-induced, NOX inhibitor project, primary screen (AID 1160). As to conditions: HEK293-NOX4, Amplex Red H2O2 fluorescence, 45 min; higher = more signal, called active from +8 up or from −8 down.
For test [20], the target named is NADPH oxidase 5 (Homo sapiens) (UniProt Q96PH1). Nature of the test: compounds shifting NOX5 Amplex Red fluorescence – cell-based, HEK293-NOX5, NOX inhibitor project, primary screen (AID 1161). As to conditions: HEK293-NOX5, ionomycin, 45 min, higher = more signal.
Sequence of NADPH oxidase 5 (Homo sapiens) (Q96PH1 whole entry, looked up): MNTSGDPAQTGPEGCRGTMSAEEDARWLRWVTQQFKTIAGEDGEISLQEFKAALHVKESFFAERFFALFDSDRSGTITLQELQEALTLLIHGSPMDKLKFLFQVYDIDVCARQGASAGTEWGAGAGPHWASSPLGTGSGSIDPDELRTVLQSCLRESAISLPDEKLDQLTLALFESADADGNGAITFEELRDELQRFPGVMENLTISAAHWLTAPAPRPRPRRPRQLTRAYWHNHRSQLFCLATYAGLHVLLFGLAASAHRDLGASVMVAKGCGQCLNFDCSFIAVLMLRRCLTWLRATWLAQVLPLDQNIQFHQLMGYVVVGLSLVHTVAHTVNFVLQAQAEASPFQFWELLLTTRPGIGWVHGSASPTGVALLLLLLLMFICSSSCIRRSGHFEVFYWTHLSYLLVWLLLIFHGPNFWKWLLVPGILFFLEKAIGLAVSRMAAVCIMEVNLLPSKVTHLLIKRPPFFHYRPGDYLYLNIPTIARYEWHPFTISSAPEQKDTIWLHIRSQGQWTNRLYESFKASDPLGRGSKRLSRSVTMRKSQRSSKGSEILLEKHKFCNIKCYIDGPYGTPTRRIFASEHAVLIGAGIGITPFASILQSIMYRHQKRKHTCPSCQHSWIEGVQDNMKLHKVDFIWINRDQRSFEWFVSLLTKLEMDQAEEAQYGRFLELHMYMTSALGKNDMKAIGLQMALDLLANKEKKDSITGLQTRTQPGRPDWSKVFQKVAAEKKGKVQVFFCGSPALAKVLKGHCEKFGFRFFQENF

The source made the active and inactive calls. Unless noted, how the calls were made is not given here.

Sequence of Streptavidin (Streptomyces avidinii) (P22629 whole entry, looked up): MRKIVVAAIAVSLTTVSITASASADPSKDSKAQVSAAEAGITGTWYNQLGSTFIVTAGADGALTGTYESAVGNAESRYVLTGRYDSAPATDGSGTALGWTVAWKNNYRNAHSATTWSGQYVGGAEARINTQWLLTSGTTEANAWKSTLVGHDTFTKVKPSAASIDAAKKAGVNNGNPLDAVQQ
Sequence of NADPH oxidase 4 (Homo sapiens) (Q9NPH5 whole entry, looked up): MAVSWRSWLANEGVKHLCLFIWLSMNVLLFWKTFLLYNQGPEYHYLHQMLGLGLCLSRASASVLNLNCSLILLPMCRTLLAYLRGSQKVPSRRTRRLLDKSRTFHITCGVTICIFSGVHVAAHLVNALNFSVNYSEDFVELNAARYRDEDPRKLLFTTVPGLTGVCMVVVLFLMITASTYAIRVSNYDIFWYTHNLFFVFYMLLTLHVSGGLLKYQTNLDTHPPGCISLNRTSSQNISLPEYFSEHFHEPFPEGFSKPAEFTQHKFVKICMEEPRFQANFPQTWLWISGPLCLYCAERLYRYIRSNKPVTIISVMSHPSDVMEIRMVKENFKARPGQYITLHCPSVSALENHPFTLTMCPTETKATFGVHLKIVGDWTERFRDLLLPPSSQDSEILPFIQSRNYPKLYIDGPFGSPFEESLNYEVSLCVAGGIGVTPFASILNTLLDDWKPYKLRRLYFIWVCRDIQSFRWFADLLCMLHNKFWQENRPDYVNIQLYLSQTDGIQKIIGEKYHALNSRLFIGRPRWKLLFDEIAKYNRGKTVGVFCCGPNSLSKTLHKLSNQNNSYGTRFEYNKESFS
Sequence of Torsin-1A (Homo sapiens) (O14656 whole entry, looked up): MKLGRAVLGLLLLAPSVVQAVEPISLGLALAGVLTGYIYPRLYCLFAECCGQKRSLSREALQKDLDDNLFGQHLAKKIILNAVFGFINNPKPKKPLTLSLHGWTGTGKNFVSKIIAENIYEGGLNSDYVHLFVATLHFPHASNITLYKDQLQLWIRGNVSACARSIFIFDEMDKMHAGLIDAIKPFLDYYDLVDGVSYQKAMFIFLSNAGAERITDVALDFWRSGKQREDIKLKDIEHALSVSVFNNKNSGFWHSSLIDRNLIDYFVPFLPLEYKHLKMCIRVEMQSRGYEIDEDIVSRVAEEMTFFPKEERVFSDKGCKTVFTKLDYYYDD

`CC(C)CON=C1C[C@@H](O)[C@@H](O)[C@@H]2[C@@H]3C(=O)N([C@@H](C)c4ccccc4)C(=O)[C@@H]3CC[C@@H]12`: the composite z-score in test [1] is -0.0932; in [6], 0.0337; in [7], -0.0791; with Torsin-1A (Homo sapiens) [8], -0.0344; with Torsin-1A (Homo sapiens) [9] it was 0.118; in [10] it was -0.104. In [12], this molecule yielded a composite z-score of -0.0155. The z-score in [2] was -0.192 (inactive); in [3], 0.374 (inactive); in test [4] it was 0.149 (inactive); in [5] it was -0.776 (inactive); in test [11], -0.196 (inactive); in test [13] it was 0.694 (inactive). Besides, the z-score was 0.63 (inactive) in [14]; 0.181 (inactive) in test [15]; 0.281 (inactive) in [16]; -0.691 in [17]; -1.96 (inactive) in test [18]; 0.799 (inactive) in test [19]. The z-score in [20] is -0.519.
`CCCNC(=O)OC[C@H]1O[C@H](CCON=C2C[C@@H](O)[C@@H](O)[C@@H]3[C@@H]4C(=O)N(CC)C(=O)[C@@H]4CC[C@@H]23)C=C[C@@H]1Oc1ccc(OC)cc1`: the composite z-score in [1] was 0.0561; in test [6] it was 0.842; in test [7] it was 0.0256; in the test with Torsin-1A (Homo sapiens) [8], 0.509; with Torsin-1A (Homo sapiens) [9] it was 0.43; in test [10], 1.33. Further, the composite z-score in test [12] stood at 0.186. The z-score in test [2] was -0.402 (inactive); in test [3] it was 1.08 (inactive); in test [4], 0.68 (inactive); in test [5], 0.23 (inactive); in test [11], 0.599 (inactive); in [13] it was 1.69 (inactive). Moreover, the z-score in test [14] is 0.584 (inactive); in [15], -0.0328 (inactive); in test [16], 0.368 (inactive); in test [17] it was -0.432; in test [18], -0.708 (inactive); in test [19], 0.471 (inactive). The z-score in test [20] was -0.818.
For the molecule `C[C@@H]1CC[C@H]2C(=O)O[C@@H](CN=[N+]=[N-])CN2[C@H]1c1ccc(Br)cc1`, the composite z-score in [1] is -0.0229; in test [6] it was 0.414; in test [7], -0.179; with Torsin-1A (Homo sapiens) [8], 0.48; with Torsin-1A (Homo sapiens) [9] it was 0.581; in test [10], 0.888. In test [12], this molecule gave a composite z-score of -0.35. For the same molecule, the z-score is -3.67 (inactive) in [2]; -0.608 (inactive) in test [3]; 3.37 (inactive) in [4]; -0.833 (inactive) in test [5]; -2.31 (inactive) in test [11]; 25.4 (active) in test [13]. Also, the z-score is 8.11 (active) in [14]; 1.59 (inactive) in [15]; 2.16 (inactive) in test [16]; 0.476 in test [17]; -3.99 (inactive) in [18]; -3.91 (inactive) in test [19]. In addition, the z-score in test [20] is -0.668.
On to `CC(CCN1CCCc2nc(C)c(C)cc21)=NO[C@H](C)c1cn([C@@H]2COC[C@H]2O)nn1`, for which the composite z-score in [1] was found to be 0.395; in test [6], 0.764; in test [7], 0.0906; with Torsin-1A (Homo sapiens) [8], 1.47; with Torsin-1A (Homo sapiens) [9], 2.3; in test [10], 0.979. The molecule also yielded a composite z-score in [12] of 0.184. Further, the z-score in test [2] is 0.0307 (inactive); in [3], 0.392 (inactive); in test [4] it was -1.12 (inactive); in test [5], -0.181 (inactive); in test [11], 0.686 (inactive); in [13], 1.65 (inactive). The z-score was 0.763 (inactive) in [14]; 0.09 (inactive) in test [15]; 0.564 (inactive) in test [16]; -0.607 in [17]; -0.61 (inactive) in test [18]; -0.259 (inactive) in [19]. Further, in test [20], the z-score came to 0.371.
`C=CC[C@@H]1C=C[C@H](ON=C(C)CCN2CCCCc3nc(C)c(C)cc32)[C@@H](CO)O1`: the composite z-score in test [1] was 0.291; in test [6], -0.208; in [7], -0.179; with Torsin-1A (Homo sapiens) [8], 2.03; in the test with Torsin-1A (Homo sapiens) [9], 1.52; in test [10], 2.05. In test [12], this molecule gave a composite z-score of -0.0547. The z-score in test [2] is -1.25 (inactive); in test [3], 0.701 (inactive); in [4] it was 1.72 (inactive); in test [5], 0.578 (inactive); in test [11] it was -0.813 (inactive); in [13], 1.07 (inactive). Further, the z-score in [14] is 0.547 (inactive); in test [15] it was 0.325 (inactive); in [16], 0.392 (inactive); in test [17] it was -0.53; in [18], -0.953 (inactive); in test [19], -0.352 (inactive). In [20], the z-score is -0.424.

The record behind these values is PubChem BioAssay.
